We go through 5 compounds from PubChem BioAssay AID920 (The Scripps Research Institute Molecular Screening Center, 2007).

Screen size: about 200,000 compounds; about 700 (0.35%) were called active. The sample as a whole holds a higher share of actives than the screen did. A number with no mark means an inactive call.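 How the source made its calls: active means inhibition above a set limit, the mean inhibition across all tested compounds plus 3 SD (cut at about 34% in these data); inactive means the rest.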

A short description of the test: STAT1 signaling inhibitors, primary screen, cell-based, HTS, luciferase reporter (AID 920).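 Further: 0% = IFN-gamma with DMSO and 100% = IFN-gamma with 300 µM nifuroxazide.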 The conditions noted are these: NIH 3T3 STAT1-luciferase reporter, IFN-gamma, luminescence; at 5.5 µM; stronger effect = higher value. On the technique in general: In a reporter assay the amount or activity of a reporter protein is the signal.
Take `COc1ccc(CCn2c(O)c(C=NCCCn3ccnc3)c(=O)[nH]c2=O)cc1OC`: the inhibition (in general, the relative decrease from the control value, in per cent) was -4.43%.

As for `COc1cccc(-c2nc3ccc(N4CCN(C)CC4)cc3[nH]2)c1`, the inhibition is 63.1% (active).

Consider `CN1CCN(c2cc(N3CCNCC3)ccc2[N+](=O)[O-])CC1`, for which the inhibition was 12.4%.

In the case of `Cc1nc2ccc(N3CCN(C)CC3)cc2nc1C`, the inhibition is -26.2%.

Take `CN(C)/C=C(\C=[N+](C)C)c1[nH]ncc1[N+](=O)[O-]`: the inhibition was -9.13%.
